Experimental data reported in PubChem BioAssay (NCI).
About 83,000 compounds went through this panel and 20% of them were active in at least one assay; those are over-represented in the sample as a whole.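 Cell lines were cultured in 96-well plates, exposed to a single compound concentration, and assessed for percent growth 48 hours later.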 Values without a mark were called inactive. Active and inactive are the calls of the source. How the source made its calls: active means growth percent below 10; inactive means the rest.

Key:
Test in all cases: NCI-60 one-dose screen, 48 h (100 = growth as untreated, 0 = no growth, -100 = all killed)
HCT-15 colon = conditions: 10 µM unless noted
HT29 colon = conditions: 10 µM unless noted
SNB-75 CNS = conditions: 10 µM unless noted
SNB-19 CNS = conditions: 10 µM unless noted
U251 CNS = conditions: 10 µM unless noted
PC-3 prostate = conditions: 10 µM unless noted
SK-MEL-5 melanoma = conditions: 10 µM unless noted
UACC-62 melanoma = conditions: 10 µM unless noted
LOX IMVI melanoma = conditions: 10 µM unless noted
SK-MEL-28 melanoma = conditions: 10 µM unless noted
SK-MEL-2 melanoma = conditions: 10 µM unless noted
EKVX NSCLC = conditions: 10 µM unless noted
SN12C renal = conditions: 10 µM unless noted
UO-31 renal = conditions: 10 µM unless noted
TK-10 renal = conditions: 10 µM unless noted
ACHN renal = conditions: 10 µM unless noted
A498 renal = conditions: 10 µM unless noted
CCRF-CEM leukemia = conditions: 10 µM unless noted
MOLT-4 leukemia = conditions: 10 µM unless noted
CAKI-1 renal = conditions: 10 µM

Row | SMILES | growth (HCT-15 colon) | growth (HT29 colon) | growth (SNB-75 CNS) | growth (SNB-19 CNS) | growth (U251 CNS) | growth (PC-3 prostate) | growth (SK-MEL-5 melanoma) | growth (UACC-62 melanoma) | growth (LOX IMVI melanoma) | growth (SK-MEL-28 melanoma) | growth (SK-MEL-2 melanoma) | growth (EKVX NSCLC) | growth (SN12C renal) | growth (UO-31 renal) | growth (TK-10 renal) | growth (ACHN renal) | growth (A498 renal) | growth (CCRF-CEM leukemia) | growth (MOLT-4 leukemia) | growth (CAKI-1 renal)
1 | CCC(N)(C(=O)O)c1ccc(F)cc1 (stereo unspecified) | 104% | 94.9% | 113% | 107% | 90.7% | 81.4% | 99.9% | 112% | 96% | 112% | 98% | 104% | 102% | 98.5% | 95.5% | 114% | 117% | 94.8% | 90.1% | 
2 | CCN(CC)c1ccc(C2CC(c3cc(OC)c(OC)c(OC)c3)=NN2)cc1 (stereo unspecified) | 36.1% | -3.21% (active) | 18.7% | 14% | 33% | 26.3% | -26.4% (active) | 48.5% | 40.5% | 64.8% | 27.6% | 27.6% | 47.2% | 36.5% | 77.8% | 75.3% | -2.94% (active) |  | 7.4% (active) | 
3 | CC(=O)Nc1ccc([I+]c2ccc([N+](=O)[O-])cc2)cc1 | 100% | 81.3% | 90.5% | 109% | 81.1% | 82.3% | 80.6% | 81.1% | 90.5% | 106% | 103% | 88.7% | 88.3% | 60.8% | 87.4% | 89.7% | 104% |  | 86.9% | 
4 | COc1cccc(C2CC(c3cc(OC)c(OC)c(OC)c3)=NN2)c1 (stereo unspecified) | 67.3% | 37.1% | 74.4% | 77.2% | 85.6% | 69.1% | 83.7% | 82.4% | 61% | 101% | 94% | 117% | 91.8% | 94.9% | 106% | 94.3% | 82.2% |  | 81.2% | 
5 | CC(C(C(=O)N1CCCCC1)N1CCCCC1)N1CCCCC1 (stereo unspecified) | 107% | 105% | 100% | 103% | 97.9% | 107% | 112% | 102% | 107% | 107% | 111% | 112% | 102% | 94.9% | 101% | 116% |  | 116% | 79.8% | 
6 | CCOC(=O)C1CSC(C)(C(=O)OCC)N1 (stereo unspecified) | 101% | 87.9% | 100% | 107% | 106% | 95.1% | 101% | 105% | 98.2% | 107% | 99.4% | 94.7% | 104% | 95.6% | 91.9% | 110% |  |  | 92.8% | 
7 | O=C(Nc1ccc(F)cc1)Nc1ccc(Br)c(C(F)(F)F)c1 | 8.12% (active) | 6.61% (active) | 22.2% | 19.8% | 11.6% | 4.68% (active) | 4.53% (active) | 21.7% | -16.7% (active) | 20.8% | -11.1% (active) | 7.24% (active) | 11.3% | 7.01% (active) | 10.4% | 2.25% (active) | 4.62% (active) |  | 12.8% | 
8 | COc1cc2c(/C=C3/C(=O)Nc4ccc(O)cc43)c(Cl)n(Cc3cc(OC)c(OC)c(OC)c3)c2cc1C | 38.1% | 10.4% | 32.2% | 20.2% | 32.2% | 11.3% | -64.5% (active) | 36.6% | 39.7% | 45.2% | 36.7% | 13.3% | 59.6% | -0.307% (active) | 25.8% | 130% |  | -9.62% (active) | -24.1% (active) | 
9 | CC(C)(C)OC(=O)N1CC(Cn2cc(C(F)(F)F)c3c(Cl)ncnc32)C1 | -41.4% (active) | -62.2% (active) | -52.5% (active) | -89.8% (active) | -98% (active) | -75% (active) | -84.6% (active) | -78.1% (active) | -86.9% (active) | -79.6% (active) | -77.4% (active) | 50.3% | -25.4% (active) | -95.1% (active) | 115% | 73.5% | 34.2% | -26.6% (active) | -37.5% (active) | 
10 | COc1cc(C(=O)N2CCN(C(=O)c3cc(OC)c(OCc4ccccc4)cc3N)CC2)c(N)cc1OCc1ccccc1 | 130% | 116% | 108% | 108% | 115% | 106% | 71.4% | 114% | 108% | 123% | 102% | 90.8% | 111% | 98.3% | 131% | 159% | 132% |  | 101% | 
11 | COc1ccc(C[C@H](N)C(=O)N[C@@H]2[C@@H](CO)OC(n3cnc4c(N(C)C)ncnc43)[C@@H]2O)cc1 (stereo partly specified) | 71.6% | -63.8% (active) | -40.7% (active) | -4.27% (active) | -91.6% (active) | -6.6% (active) | -96.6% (active) | -81.3% (active) | -61.9% (active) | -64.4% (active) | -74.4% (active) | -47.2% (active) | -13.3% (active) | 16.2% | -75.7% (active) |  | -65.6% (active) | -3.9% (active) | -22.3% (active) | 42.8%
12 | c1ccc(OCC[P+](c2ccccc2)(c2ccccc2)c2ccccc2)cc1 | 78% | 13% | 16.5% | 21.5% | 14.8% | 11.8% | -40.1% (active) | 8.25% (active) | 2.69% (active) | 26.1% | -16.2% (active) | 26.3% | 29.8% | 63.5% | 40.2% | 60.5% | 74.2% |  | 34.8% | 
13 | COc1cc(/C=C\c2cc(/C=C\c3ccc(O)c(OC)c3)n(C(=O)CNc3ccccc3OC)n2)ccc1O | 56.3% | 109% | 61.6% | 70.9% | 53.4% | 64.2% | 44.8% | 79.1% | 40.2% | 70% | 61.2% | 91.6% | 75.4% | 46.4% | 113% | 45.3% | 105% | 45.2% | 58.6% | 
14 | O=C(COc1ccc(Cl)cc1)N1CCN(Cc2ccc3c(c2)OCO3)CC1 | 96.8% | 112% | 102% | 95.6% | 94.3% | 90.3% | 97.7% | 81.8% | 89.5% | 116% | 123% | 85.9% | 91% | 61.5% | 116% |  | 84.5% | 97.4% | 100% | 76.6%
15 | CN(C)c1ccc(/C=N/N=C(N)N)cc1 | 49% | 26.4% | 66.5% | 74.2% | 60.2% | 83.8% | 47.3% | 72.7% | 70.5% | 81.7% | 78.6% | 89.3% | 82.3% | 72.5% | 106% | 98.5% | 17.7% |  | 83.2% | 
16 | O=C(C[n+]1cccc(Br)c1)c1ccc2c(c1)CCCC2 | 99.4% | 80.7% | 101% | 108% | 102% | 94.3% | 99.2% | 104% | 97.1% | 105% | 102% | 94.8% | 104% | 90.1% | 105% | 108% |  | 102% | 86.2% | 
17 | CCOc1ccc(Cc2nccc3cc(OCC)c(OCC)cc23)cc1OCC | 59.8% | 25.2% | 99.6% | 62.5% | 62.8% | 52.9% | 47.1% | 50.7% | 53.8% | 91.7% | 80.4% | 42% | 58.9% | 37.5% | 68.6% |  | 35.5% | 58.7% | 27.2% | 48%
